# In PubChem BioAssay (Tox21):
# Results filed as inconclusive are left out. A number with no mark means an inactive call. Active and inactive are the calls of the source. Calls come from the whole dose curve; as a rule, active = well fitted cell-killing curve with a large enough effect in the repeat runs; inconclusive = weak or mixed curves, or effect the other way; inactive = flat fitted curve, though single readings scatter.
# Assay: cAMP Responsive Elements (CRE) small molecule antagonists, cell-based qHTS assay: qHTS cell viability counter screen (AID 2060913); note: nearly all actives have a fitted effect of over 40% in size
# Settings: CRE-bla HEK293T viability, CellTiter-Glo luminescence, 5 h; series mostly up to 92.4 µM; viability change, negative = cytotoxic: at the top concentration
# Text: U.S. Tox21 Program National Center for Advancing Translational Sciences [NCATS] Division of Preclinical Innovation [DPI] U.S. Environmental Protection Agency [EPA] National Institutes of Environmental Health Sciences [NIEHS] National Toxicology Program [NTP] U.S. Food and Drug Administration [FDA] Tox21 Assay Overview: CREB (cyclic-AMP Responsive Element Binding Protein) is a cellular transcription factor. It binds to certain DNA sequences called cAMP Responsive Elements (CRE) and regulates the transcription of the genes. […] This cell line can be used to find agonists/antagonists of the cyclic AMP signaling pathway. The activation of the report gene under culture conditions can be detected by fluorescence intensity. This cell line has been used to screen the Tox21 10K compound library to identify agonists that induce oxidative stress. The cytotoxicity of the Tox21 compound library against the CRE-bla cell line was tested in parallel by measuring the cell viability using CellTiter-Glo assay (Promega, Madison, WI) in the same wells.
# Tox21 Assay Protocol Summary: CRE-bla Hek 293T cells were suspended in assay medium (DMEM containing 10% dialyzed FBS, 0.1 mM NEAA, 1 mM sodium pyruvate and 25 mM HEPES) and dispensed at 2,000 cells/4 uL /well into 1536-well black wall/clear bottom plates using a Multidrop Combi (ThermoFisher Scientific, Waltham, MA) dispenser. After the assay plates were incubated at 37 C/5% CO2 for 18 hrs, 23 nL of compounds dissolved in DMSO, positive controls or DMSO only was transferred to the assay plate by a pintool workstation (Kalypsys, San Diego, CA), followed by addition of 1 uL of 1.25uM NKH477 (0.25 uM as final concentration) in assay medium using a Flying Reagent Dispenser (Aurora Discovery, San Diego, CA). The plates were incubated at 37 C and 5% CO2 for 3 hrs. Then 1 uL of LiveBLAzer B/G FRET substrate (Invitrogen, Carlsbad, CA) was added to each well using Bioraptr Flying Reagent Dispenser (FRD, Aurora Discovery, San Diego, CA). The plates were incubated at room temperature for 2 h, then fluorescence intensities were measured using an Envision plate reader (PerkinElmer, Shelton, CT) at Excitation 405nm, Emission 460nm and 530nm. The % activity was determined from the ratio of 460nm/530nm. For cell viability readout that measures cytotoxicity, 4 uL /well of CellTiter-Glo reagent was added into the assay plates using Bioraptr FRD. After 30 min incubation at room temperature, the luminescence intensity in the assay plates was measured using a ViewLux (PerkinElmer, Shelton, CT) plate reader.
# % is set by controls: 0 for no effect and ±100 for the full control effect.
Structure (SMILES),"viability change, negative = cytotoxic",Potency
CCCCCCOc1ccc(N)cc1,-0.155%,–
Cc1ccc2c(n1)Oc1ccc(C(C)C(=O)OCC(=O)N(C)C)cc1C2 (stereo not given),–,inactive
Cl[Si](Cl)(c1ccccc1)c1ccccc1,4.97%,–
NC1[C@H]2CN(c3nc4c(cc3F)c(=O)c(C(=O)O)cn4-c3ccc(F)cc3F)C[C@@H]12 (stereo not given in full),2.91% [at 42.5 µM],–
NC[C@H]1O[C@H](O[C@H]2[C@H](O[C@@H]3O[C@H](CO)[C@@H](O)[C@H]3O)C(O)[C@H](N)C[C@@H]2N)[C@H](N)[C@@H](O)[C@@H]1O (stereo not given in full),2.15% [at 8.39 µM],–
COCCCN,–,inactive
CCCCCCC(C)O (stereo not given),–,inactive
CCCC(=O)OC(C)(C)Cc1ccccc1,-4.17%,–
O=C(O)c1cc(=O)[nH]c(=O)[nH]1,–,inactive
CC(C)(C)c1ccc(C(=O)O)cc1,2.85%,–
CC(CO)(CO)CO,3.67%,–
CN1CCN(Cc2cc(-c3ccc4[nH]c(=O)oc4c3)co2)[C@@H](c2ccc(F)cc2)C1,0.14%,–
CCCCOC(=O)CC#N,-6.72%,–
CCCCCCCC(=O)OCCCCCC,-0.487%,–
CC(Oc1c(Cl)cccc1Cl)C1=NCCN1 (stereo not given),0.0926% [at 42.5 µM],–
CCCc1ncc(C(=O)O)s1,10.4% [at 42.5 µM],–
O=[N+]([O-])c1ccc2c(c1)Cc1ccccc1-2,2.28%,–
CC/C=C(\C(=O)N[C@@H]1C(=O)N2C(C(=O)OCOC(=O)C(C)(C)C)=C(COC(N)=O)CS[C@H]12)c1csc(N)n1,–,inactive
CCCCOCC(C)O (stereo not given),2.28%,–
CC(=O)CC(=O)N(C)C,–,inactive

Structure (SMILES),"viability change, negative = cytotoxic",Potency
CN(C)CCCN1c2ccccc2Sc2ccc(Cl)cc21,-9.87% [at 42.5 µM],–
N#[N+]c1ccc2c(S(=O)(=O)[O-])cccc2c1O,-2.89%,–
CCCCCCCCCCO[C@@H]1O[C@H](CO)[C@@H](O)[C@H](O)[C@H]1O,0.271%,–
NC(=S)N/N=C/c1cccnc1,2.93% [at 42.5 µM],–
CC(C)(C)C1CCC(O)CC1 (stereo not given),–,inactive
COCCOC(=O)C1=C(C)NC(C)=C(C(=O)OC/C=C/c2ccccc2)C1c1cccc([N+](=O)[O-])c1 (stereo not given),-3.8% [at 42.5 µM],–
CC1(C)[C@@H]2CC[C@]3(C2)[C@@H]1C(=O)CCC3(C)C,3.65%,–
O=C(c1ccccc1)c1cccc(O)c1,0.102%,–
Brc1cc2ccccc2c2ccccc12,-8.24%,–
CCCCCCCCCC,–,inactive
CC(NC(CCc1ccccc1)C(=O)O)C(=O)N1C(=O)N(C)CC1C(=O)O (stereo not given),3.62% [at 42.5 µM],–
c1ccc2[nH]c(-c3cscn3)nc2c1,–,inactive
CCCCCCC(O)CCCCCCCCCCC(=O)OC (stereo not given),0.154%,–
O=C(O)c1cc(N=Nc2ccc(S(=O)(=O)Nc3ccccn3)cc2)ccc1O,–,inactive
Brc1cc(-c2ccc(Br)c(Br)c2Br)cc(Br)c1Br,-23.8% [at 42.5 µM],–
C/C(=C(\CCOP(=O)(O)O)SC(=O)c1ccccc1)N(C=O)Cc1cnc(C)nc1N,1.04% [at 8.39 µM],–
COc1ccc2nc(N)sc2c1,–,inactive
COC(=O)Nc1nc2ccc(S(=O)c3ccccc3)cc2[nH]1 (stereo not given),–,inactive
CC(=O)Nc1cccc(N)c1,0.431%,–
CCCCCCCC(=O)[O-].CCCCCCCC(=O)[O-].[Zn+2],-3.82% [at 42.5 µM],–
